Results from PubChem BioAssay (EPA / NIEHS).
The source made the active and inactive calls. The calls were made as follows: active = hit-call score of the fitted dose curve at least 0.9, where 1 is the maximum; inactive = score below 0.9.

Legend:
[1] = Tanguay_ZF_120hpf_ANY: Oregon State University Tanguay Lab 120 Hour Post-fertilization zebrafish Assay for Any Mortality and Malformation (AID 2284404)
Outline: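 Dechorionated Tropical 5D wild-type embryos, one per well from 6 hpf, static exposure in sealed, dark plates at 28C until 120 hpf, 0.64% DMSO final. Brightfield scoring of mortality and malformations as binary presence/absence, pooling 13 morphology endpoints.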

[2] = CCTE_Padilla_ZF_Score.Edema: CCTE's 144 Hour Post-fertilization zebrafish Assay Score for Edema Malformation, Padilla Lab (AID 2284406)
Outline: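 Wild-type zebrafish embryos, one per well in Hanks' solution, dosed at 6-8 hpf, sealed and reared at 26C on a 14:10 h cycle; rinsed on 5 dpf. At 6 dpf, blinded assessors scored edema by stereomicroscopy.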

[3] = CCTE_Padilla_ZF_Score.Spine: CCTE's 144 Hour Post-fertilization zebrafish Assay Score for Spine Malformation, Padilla Lab (AID 2284407)
Outline: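 Wild-type zebrafish embryos, one per well in Hanks' solution, dosed at 6–8 hpf in sealed plates at 26C, 14:10 h light:dark; rinsed at 5 dpf. Two blinded assessors scored spinal defects by stereomicroscopy at 6 dpf; fitted versus DMSO.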

[4] = CCTE_Padilla_ZF_Score.Swim_bladder: CCTE's 144 Hour Post-fertilization zebrafish Assay Score for Swim Bladder Malformation, Padilla Lab (AID 2284408)
Outline: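 Wild-type zebrafish embryos, one per well in 10% Hanks', dosed at 6–8 hpf, sealed, reared at 26C and rinsed at 5 dpf. Blinded assessors scored uninflated swim bladder by stereomicroscopy at 6 dpf, relative to DMSO.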

[5] = CCTE_Padilla_ZF_Score.Position: CCTE's 144 Hour Post-fertilization zebrafish Assay Score for Position, Padilla Lab (AID 2284409)
Outline: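 Wild-type zebrafish embryos (with chorions) exposed singly from 6–8 hpf in sealed wells of Hanks' solution at 26C, rinsed at 5 dpf. At 6 dpf, blinded assessors scored abnormal water-column position by brightfield stereomicroscopy, relative to DMSO.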

[6] = CCTE_Padilla_ZF_Score.Living: CCTE's 144 Hour Post-fertilization zebrafish Assay Score for Viability, Padilla Lab (AID 2284410);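 also: larval death at 6 dpf judged by absent heartbeat or coagulation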
Outline: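 Wild-type zebrafish embryos were exposed singly from 6–8 hpf in sealed wells of Hanks' solution at 26C, then rinsed at 5 dpf. At 6 dpf, blinded assessors scored mortality (no heartbeat or coagulation) by stereomicroscopy, fitted against DMSO.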

[7] = CCTE_Padilla_ZF_Score.General: CCTE's 144 Hour Post-fertilization zebrafish Assay Score for General Malformation, Padilla Lab (AID 2284411)
Outline: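 Wild-type zebrafish embryos were plated singly at 6-8 hpf in 10% Hanks' and exposed in sealed wells at 26C until rinsed on 5 dpf. At 6 dpf two blinded assessors scored mortality, hatching and malformations by stereomicroscopy; gain-of-signal versus DMSO.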

[8] = CCTE_Padilla_ZF_Score.Craniofacial: CCTE's 144 Hour Post-fertilization zebrafish Assay Score for Craniofacial Malformation, Padilla Lab (AID 2284405)
Outline: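 Wild-type zebrafish embryos (with chorions), one per well in 10% Hanks', were dosed at 6–8 hpf in sealed plates and kept at 26C. They were rinsed at 5 dpf. At 6 dpf two blinded assessors scored craniofacial malformations by brightfield stereomicroscopy.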

[9] = CCTE_Padilla_ZF_Score.Blood_pooling: CCTE's 144 Hour Post-fertilization zebrafish Assay Score for Blood Pooling, Padilla Lab (AID 2284415)
Outline: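 Wild-type outbred zebrafish embryos, one per well in 10% Hanks', exposed from 6–8 hpf in sealed plates at 26C on 14:10 h light:dark, rinsed at 5 dpf. Blinded stereomicroscope scoring of blood pooling at 6 dpf; gain-of-signal versus DMSO.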

[10] = CCTE_Padilla_ZF_Score.Tail: CCTE's 144 Hour Post-fertilization zebrafish Assay Score for Tail Malformation, Padilla Lab (AID 2284414)
Outline: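 Wild-type zebrafish embryos, one per well in 200 uL 10% Hanks', dosed at 6-8 hpf, sealed, and kept at 26 C on a 14:10 h light cycle. Chemical was rinsed out at 5 dpf. Blinded brightfield scoring of tail defects followed at 6 dpf.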

Measured: AC50

CCN(CCO)S(=O)(=O)C(F)(F)C(F)(F)C(F)(F)C(F)(F)C(F)(F)C(F)(F)C(F)(F)C(F)(F)F
not listed: [8] | [9] | [10]
inactive: all other assays above

NC(=O)C(F)(F)C(F)(F)C(F)(F)C(F)(F)C(N)=O
not listed: [8] | [9] | [10]
inactive: all other assays above

OCCCCC(F)(F)C(F)(F)C(F)(F)C(F)(F)F
inactive: [1] | [3]
active: [2] 29.2 µM | [4] 30.6 µM | [5] 34.1 µM | [6] 88.8 µM | [7] 21 µM

O=S(=O)(O)CCC(F)(F)C(F)(F)C(F)(F)C(F)(F)C(F)(F)C(F)(F)C(F)(F)C(F)(F)F
active: [1] 74.4 µM
not listed: [8] | [9] | [10]
inactive: all other assays above

O=C(Cl)C(F)(F)C(F)(F)C(F)(F)C(F)(F)C(F)(F)C(F)(F)C(F)(F)F
active: [2] 86.8 µM
inactive: [3] | [4] | [5] | [6] | [7]

NCC(F)(F)C(F)(F)C(F)(F)C(F)(F)C(F)(F)C(F)(F)F
inactive: [8] | [3] | [4] | [5] | [6]
active: [2] 75.3 µM | [7] 75.3 µM

NC(O)(C(F)(F)F)C(F)(F)F
active: [7] 85 µM
not listed: [8] | [9] | [10]
inactive: all other assays above

CN(C(=O)C(F)(F)C(F)(F)C(F)(F)F)[Si](C)(C)C
not listed: [8] | [9] | [10]
inactive: all other assays above

FC(F)(F)C(F)(F)C(F)(F)CC1CO1 (stereo not drawn)
not listed: [8] | [10]
inactive: all other assays above

C=C(C)C(=O)OCC(F)(F)C(F)(F)C(F)(F)C(F)F
inactive: [2] | [3] | [4] | [5] | [6] | [7]

O=C(O)C(F)(F)C(F)(F)C(F)(F)C(F)(F)C(F)(F)C(F)(F)C(F)F
inactive: [2] | [3] | [4] | [5] | [6] | [7]

O=S(=O)(Cl)C(F)(F)C(F)(F)C(F)(F)C(F)(F)C(F)(F)C(F)(F)C(F)(F)C(F)(F)F
active: [2] 33.5 µM | [3] 88.8 µM | [4] 12.1 µM | [5] 81.7 µM | [6] 88.8 µM
inactive: [1] | [7]

COC(F)(C(F)F)C(F)(F)F (stereo not drawn)
not listed: [8] | [9] | [10]
inactive: all other assays above

OC(O)C(F)(F)C(F)(F)F
not listed: [8] | [10]
inactive: all other assays above

O=C(O)C(F)(F)C(F)(F)C(F)(F)OC(F)(F)F
not listed: [8] | [9] | [10]
inactive: all other assays above

O=C(O)C(F)(F)OC(F)(F)C(F)(F)OC(F)(F)C(F)(F)OC(F)(F)F
inactive: [2] | [3] | [4] | [5] | [6] | [7]

CNS(=O)(=O)C(F)(F)C(F)(F)C(F)(F)C(F)(F)C(F)(F)C(F)(F)C(F)(F)C(F)(F)F
active: [1] 55.5 µM | [2] 20.7 µM | [4] 0.606 µM | [7] 0.737 µM
inactive: [3] | [5] | [6]

CN1CN(C)CN(C)C1
inactive: [7]

C[Si](Cl)(Cl)CCC(F)(F)C(F)(F)C(F)(F)C(F)(F)C(F)(F)C(F)(F)F
not listed: [8] | [9]
inactive: all other assays above

O=C(Cl)C(F)(F)C(F)(F)C(F)(F)C(F)(F)C(F)(F)C(F)(F)F
active: [2] 76.8 µM | [7] 76.8 µM
inactive: [3] | [4] | [5] | [6]

O=C(c1ccccc1)c1ccc(O)cc1O
inactive: [7]

Nc1cc([N+](=O)[O-])cc(Cl)c1O
inactive: [7]

NCC(F)(F)C(F)(F)C(F)(F)C(F)(F)C(F)(F)C(F)(F)C(F)(F)C(F)(F)F
inactive: [2] | [3] | [4] | [5] | [7]
active: [6] 32.4 µM

OCC(F)(F)C(F)(F)C(F)(F)C(F)(F)C(F)(F)C(F)(F)CO
active: [2] 62.9 µM | [4] 11.6 µM | [7] 47.7 µM
not listed: [8] | [9]
inactive: all other assays above

CCN(CC)c1ccc(C=O)cc1
inactive: [7]

O=C(O)CCC(F)(F)C(F)(F)C(F)(F)C(F)(F)C(F)(F)C(F)(F)C(F)(F)F
not listed: [8] | [9] | [10]
inactive: all other assays above

CC(C)CCCC(C)CCO (stereo not drawn)
inactive: [7]

c1ccc(C[P+](c2ccccc2)(c2ccccc2)c2ccccc2)cc1
inactive: [7]
